Reference: PubChem BioAssay AID1626 (SRMLSC, 2009)
“And” between values parts separate entries of the source, which are not always exact repeats. Equal values may be shown once. About 2,000 (0.91%) of roughly 220,000 compounds were called active. Another 2% or so got no clear call; they are omitted. Only a sample is shown. Results with a measured potency or affinity are listed apart. A number with no mark means an inactive call. No stated cut-off is given here; in the data, inconclusive means inhibition above about 80% without an active follow-up result; inactive means below that; test concentration not stated here.

Assay: M. tuberculosis H37Rv growth inhibitors, H37Rv strain (AID 1626);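 further: bacteria incubated seven days before Alamar blue readout; 0% = bacteria only wells and 100% = bacteria with antibiotic wells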
Conditions: hits give high values, concentration not given here

| SMILES | inhibition |
| --- | --- |
| O=C(/C=C/c1ccc(Cl)cc1)NCc1ccco1 | -3.37% |
| CCn1c(SCC(=O)Nc2ccc(C)cc2)nc2nc3c(cc2c1=O)COC(C)(C)C3 | 11.8% |
| Nc1o[nH]c(=O)c1Cc1ccccc1 | -2.12% |
| CCOC(=O)c1sc(NC(=O)CNCc2cccnc2)c(C(=O)OCC)c1C | 0.97% |
| CCOC(=O)c1sc(NC(=O)CCN2C(=O)c3ccccc3C2=O)c(C(=O)OCC)c1C | -2.12% |
| CC1CCN(CC(=O)NCc2ccco2)CC1 | -7.7% |
| COC(=O)c1sccc1NC(=O)COc1cccc(C)c1 | 0.14% |
| O=C(NC(=S)Nc1ccc(CN2CCOCC2)cc1)c1ccc(-c2ccc(Br)cc2)o1 | 42.5% |
| Cc1cc(CSc2ccccc2)ccc1NC(=O)c1ccc(CN2CCOCC2)cc1 | 7.66% |
| NC(=O)c1ccc(NC(=O)c2ccc(CN3CCOCC3)cc2)cc1 | -7.24% |
| O=C(Nc1ccc(CN2CCOCC2)cc1)c1ccc(-c2cccc(Cl)c2)o1 | 8.55% |
| CC(OC(=O)c1ccccc1Oc1ccccc1)C(=O)NC1CC1 (configuration not stated) | 4.72% |
| O=S(=O)(Nc1nc2ccccc2nc1-[n+]1ccccc1)c1ccc(Cl)cc1 | -0.65% |
| O=C1c2cccc3cc([N+](=O)[O-])cc(c23)C(=O)N1c1ccccc1O | 6.45% |
| Nc1cc2c3c(cccc3c1)C(=O)N(CCN1CCCC1)C2=O | 18.6% |
| Cc1nn(-c2ccccc2)c(Cl)c1C(=O)NCC(=O)O | 4.16% |
| Fc1cccc(-n2ncc(-c3nnnn3-c3ccccc3)c2C(F)(F)F)c1 | -6.57% |
| CC(=O)OCCCNc1cc(Sc2ccc(Cl)cc2)c2nonc2c1[N+](=O)[O-] | 8.58% |
| O=[N+]([O-])c1c(NCCCO)cc(Sc2ccc(Cl)cc2)c2nonc12 | 53.5% |

| SMILES | inhibition |
| --- | --- |
| CC(=O)OCCNc1cc(Sc2nc3ccccc3[nH]2)c2nonc2c1[N+](=O)[O-] | -3.19% |
| O=[N+]([O-])c1c(NCc2ccco2)ccc2nonc12 | -3.46% |
| CCC(=O)OCCNc1cc(Sc2nc3ccccc3[nH]2)c2nonc2c1[N+](=O)[O-] | 42.4% |
| O=[N+]([O-])c1c(NCCCO)cc(SCc2ccco2)c2nonc12 | 74.7% |
| CC(=O)OCCCNc1cc(Sc2ccc(C)cc2)c2nonc2c1[N+](=O)[O-] | 13.8% |
| N/C(=N\OC(=O)COc1ccccc1Cl)c1ccc(Cl)cc1 | 7.15% |
| COc1cc2c(cc1OC)CN(C(=O)CSc1nc(N)c(C#N)cc1C#N)CC2 | -0.19% |
| CCN(CC)CCN(C(=O)c1ccc(Br)s1)c1nc2cc3c(cc2s1)OCO3 | 4.27% |
| CCCCNC(=O)CCCCC(=O)N/N=C/c1ccccc1Cl | -1.94% |
| COc1ccc(O)c(C2=Nc3ccccc3N=C(c3ccco3)C2)c1 | 6.13% |
| COc1ccc(NC(=O)NC2CCCCC2C)cc1 (configuration not stated) | 0.36% |
| COc1ccc(C2(C(=O)N3CCCC3)CCOCC2)cc1OC | -12.9% |
| COc1cc(OC)c2ccc(=O)oc2c1C(CCN1CCCC(C)C1)c1ccc2c(c1)OCO2 (configuration not stated) | -5.64% |
| COc1cc(OC)c2c(-c3ccccc3)cc(=O)oc2c1C(CC(=O)N1CCOCC1)c1ccc2c(c1)OCO2 (configuration not stated) | 0.96% |
| COc1cc(OC)c2c(-c3ccccc3)cc(=O)oc2c1C(CCN1CCCC1)c1ccc2c(c1)OCO2 (configuration not stated) | 77% |
| COc1cc(OC)c2c(-c3ccccc3)cc(=O)oc2c1C(CC(=O)N1CCCC1)c1ccc2c(c1)OCO2 (configuration not stated) | 0.92% |
| CCN(CC)C(=O)CC(c1ccc2c(c1)OCO2)c1c(OC)cc(OC)c2c(-c3ccccc3)cc(=O)oc12 (configuration not stated) | -2.83% |
| CCN(CC)CCC(c1ccc(N(C)C)cc1)c1c(OC)cc(OC)c2c(-c3ccccc3)cc(=O)oc12 (configuration not stated) | 14.1% |
| CCN(CC(=O)NCc1ccc(F)cc1)CC(=O)Nc1ccccc1-c1ccccc1 | -6.65% |

| SMILES | inhibition |
| --- | --- |
| C=CCN1C(=O)C(CC(=O)Nc2ccccc2F)S/C1=N\c1nccs1 (configuration not stated) | 6.25% |
| CCCNC(=O)C(=O)NCCC1=CCCCC1 | -4.88% |
| COc1cccc(OC)c1C(=O)Nc1c(C)n(C)n(-c2ccccc2)c1=O | 0.17% |
| O=C(COc1ccc(Br)cc1CO)Nc1ccc(F)cc1 | 9.43% |
| CCCCN(C)C(=O)C(Cc1ccccc1)NS(=O)(=O)c1ccc2c(c1)CCC(=O)N2 (configuration not stated) | -4.66% |
| CNC(=S)N(Cc1ccco1)Cc1cc2cc(OC)ccc2[nH]c1=O | -3.07% |
| CCCCCCNC(=O)N1C/C=C\C(c2ccc(OC)cc2)N(Cc2ccc(F)cc2)C(=O)C1 (configuration not stated) | -0.25% |
| C[n+]1c2n(c3ccccc31)N=C(c1ccc(-c3ccccc3)cc1)CS2 | 5.47% |
| C[n+]1c2n(c3ccccc31)N=C(c1ccccc1)CS2 | -4.82% and 0% |
| O=C(N/N=C/c1ccc2c(c1)OCO2)c1ccc(COc2cccc3cccnc23)cc1 | 0.48% |
| COCC(=O)NNC(=S)Nc1cccc(C)c1C | 9.36% |
| COC(=O)c1ccc(C(=O)OC)c(NC(=S)N2CCOCC2)c1 | 5.12% |
| CCN(CC)C(=O)CSc1nnc2nnc3cc(OC)ccc3n12 | 44% |
| CCN(CC)C(=O)CSc1nnc2nnc3cc(C)ccc3n12 | 65.9% |
| CCOc1ccc(-c2onc(C(F)(F)F)c2-c2cscn2)c(O)c1 | 6.75% |
| COc1cc(/C=C/C(=O)O)cc(S(=O)(=O)Nc2ccccc2Oc2ccccc2)c1OC | -0.26% |
| CSc1sc(C(=O)N2CCCCC2)c(-c2cccs2)c1C#N | -3.75% |
| COc1ccc(C2=NC(C(F)(F)F)(C(F)(F)F)c3c(n(C)c(=O)n(C)c3=O)N2)cc1 | -0.04% |
| Cn1c2c(c(=O)n(C)c1=O)C(C(F)(F)F)(C(F)(F)F)N=C(c1ccccc1Cl)N2 | -9.88% |
